FBA Mtb inh: Mtb FBA enzyme inhibitors, primary screen, biochemical, fluorescence, strain H37Rv. 360,000 compounds, 2.3% hits. inhibition, % at 1 µM. AID 588726, 2011. purified M. tuberculosis FBA, fluorescence read-out; in the data active = inhibition above about 27%
Target sequence (P9WQA3 whole entry, looked up): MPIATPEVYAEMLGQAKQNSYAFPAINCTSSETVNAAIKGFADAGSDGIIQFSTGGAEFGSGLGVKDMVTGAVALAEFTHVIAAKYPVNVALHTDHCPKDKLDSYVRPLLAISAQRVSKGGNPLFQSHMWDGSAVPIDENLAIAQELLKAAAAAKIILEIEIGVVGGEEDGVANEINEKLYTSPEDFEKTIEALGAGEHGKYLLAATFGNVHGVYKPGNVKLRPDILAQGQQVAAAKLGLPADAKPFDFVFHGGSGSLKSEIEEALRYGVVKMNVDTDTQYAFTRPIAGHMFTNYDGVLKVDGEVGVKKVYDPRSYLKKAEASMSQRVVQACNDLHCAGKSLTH
BoNT A protease: BoNT/A light chain protease inhibitors, primary screen, biochemical, flow cytometry, MLPCN library. Botulinum neurotoxin type A light chain protease (Clostridium botulinum A str. ATCC 3502). multiplex microsphere protease substrate cleavage. inhibition, % at 10 µM. 360,000 compounds, 0.17% hits. AID 588499, 2011
BoNT-F LC inh: BoNT/F light chain protease inhibitors, primary screen, biochemical, flow cytometry, MLPCN library. 360,000 compounds, 0.22% hits. inhibition, % at 10 µM. AID 588497, 2011. Botulinum neurotoxin type F light chain protease (Clostridium botulinum). Multiplex microsphere protease cleavage assay; in the data active = inhibition above about 35%, passing the limit was not always enough; inconclusive = no clear call, values can overlap the other calls
Autofluor counter: counter-screen for toxin protease inhibitors: compound fluorescence. compound autofluorescence counterscreen, microsphere flow cytometry; stronger effect = higher value. fluorescence intensity (concentration not given with the values). 360,000 compounds, 3.1% hits. AID 624483; in the data active = fluorescence intensity above about 16000; inconclusive = no clear call, values can overlap the other calls
Anthrax LF inh2: Bacillus anthracis LF protease inhibitors, primary screen, biochemical, multiplex microsphere, MLPCN library | inhibition, % at 10 µM | multiplex microsphere protease cleavage assay | 360,000 compounds, 0.12% hits | Lethal factor (Bacillus anthracis), P15917
GDH-TPI counter-1: GDH-TPI coupling enzyme inhibitors, primary screen, artefact control for M. tuberculosis FBA inhibitor project, biochemical, absorbance, full deck; GDH-TPI coupled enzyme counterscreen, NADH absorbance; AID 588335, 2011; 360,000 compounds, 1.2% hits; inhibition, % at 4.8 µM; in the data active = inhibition above about 30%
Mtb FBA confirm: M. tuberculosis aldolase blockers, biochemical, fluorescence, strain H37Rv, confirmation | inhibition, % at 1 µM | purified M. tuberculosis FBA, fluorescence read-out | AID 651616, 2012 | shares compounds with FBA Mtb inh | 5,600 compounds, 78% hits; in the data active = inhibition above about 27%
GDH-TPI counter-2: GDH-TPI coupling enzyme inhibitors, artefact control for M. tuberculosis FBA inhibitor project, biochemical, fluorescence, high throughput. shares compounds with FBA Mtb inh. GDH-TPI coupled enzyme counterscreen. inhibition, % at 1 µM. 5,600 compounds, 81% hits; in the data active = inhibition above about 10%
Hits are given with their value; i = inactive; ? = inconclusive; nt = no result given; + = active, no number. Compounds with a hit are over-represented: about 6.6% of the library has one in this group of screens. Cut-off read from the data, not from the text of the source, unless noted: active = inhibition above about 30%; inconclusive = no clear call, values can overlap the other calls; inactive = below that.

SMILES	FBA Mtb inh	BoNT A protease	BoNT-F LC inh	Autofluor counter	Anthrax LF inh2	GDH-TPI counter-1	Mtb FBA confirm	GDH-TPI counter-2
O=C(Nc1ccc2c(c1)OCCO2)c1cnn(-c2ccccc2)n1	i	i	i	i	i	i	nt	nt
Nc1ncc(-c2ccc(F)cc2)nc1N1CCN(CCO)CC1	47	i	i	i	i	i	123	89
COc1ccc2nc(C)c3c(c2c1)OC(C)C3 (configuration not stated)	i	i	i	?	i	i	nt	nt
COc1ccc(F)cc1S(=O)(=O)NCc1cc(=O)n(C)c(=O)n1C	i	i	i	i	i	i	nt	nt
Cc1cccc(CC(=O)NCC2CCCCC2)c1	i	i	i	i	i	i	nt	nt
CCNC(=O)/C(C#N)=C/c1c(N2CCCCCC2)nc2c(C)cccn2c1=O	i	i	i	i	i	i	nt	nt
C=CCNc1cnn(-c2ccc(C)cc2)c(=O)c1Sc1ccc(C)cc1	41	i	i	i	i	i	56	47
S=c1[nH]c(-c2ccccc2)cn1/N=C/c1cccnc1	34	i	i	i	i	i	94	85
O=C(NCc1nnc2c(C(F)(F)F)cc(Cl)cn12)C1CCCC1	i	i	i	i	i	i	nt	nt
CCSc1nnc(NC(=O)C(C)C)s1	i	i	i	i	i	i	nt	nt
COc1ccc(NC(=O)CN(C)C(=O)c2cc(-c3ccc(Cl)cc3)nc3ccccc23)cc1	i	i	i	i	i	i	nt	nt
Cc1cnc(C(=O)N(c2ccc(N3CCOCC3)cc2)C2C(=O)Nc3ccccc3N=C2c2ccc(F)cc2)cn1 (configuration not stated)	i	i	i	i	i	nt	nt	nt
CCCCCC(=O)Nc1ccc2oc(-c3cccnc3)nc2c1	84	i	i	i	i	i	47	44
O=S1(=O)CCN2C=C(Br)C=C(Br)C2=N1	29	i	i	i	i	i	133	105
CCCCCCSc1ccc(-c2nc3ccc(C)cn3c2NCc2ccccc2)cc1OC	38	i	i	i	i	i	146	110
CC1CN(Cc2ccccc2Cl)CC(C)O1 (configuration not stated)	i	i	i	i	i	i	nt	nt
CC1(C)CC(NC(=O)c2cc([N+](=O)[O-])cc([N+](=O)[O-])c2)CC(C)(C)N1	i	i	i	i	i	i	nt	nt
COc1ccc(C(=O)C2CCCN(Cc3ccc4nonc4c3)C2)c(OC)c1 (configuration not stated)	57	i	i	i	i	i	153	135
CC(=O)Nc1ccc(-c2nc3cc(Cl)ccc3o2)cc1	29	nt	nt	nt	nt	i	+	+
Nc1ccccc1C(=O)Nc1nccs1	55	i	i	i	i	i	128	84
CCNC(=O)Nc1cc(OC)c(OC)cc1C(=O)O	45	i	i	i	i	i	89	78
COc1ccc(N2CCN(C(=O)c3cccc(NC(=O)c4ccco4)c3)CC2)cc1	i	i	i	i	i	i	nt	nt
Cc1c(Cl)cccc1NC(=O)N1CCN(C(=O)c2ccco2)CC1	i	i	i	i	i	i	nt	nt
COc1ccc(C)cc1NC(=O)c1ccoc1C	i	i	i	i	i	i	nt	nt
O=C(O)Cn1c(-c2ccccc2)cc2ccccc21	47	i	i	i	i	i	104	95
SMILES	FBA Mtb inh	BoNT A protease	BoNT-F LC inh	Autofluor counter	Anthrax LF inh2	GDH-TPI counter-1	Mtb FBA confirm	GDH-TPI counter-2
Cc1ccc(S(=O)(=O)NCCC(=O)N2CCOCC2)cc1C	i	i	i	i	i	i	nt	nt
COc1ccccc1[C@H]1C(c2ccc(F)cc2)=NN(c2ccccc2)[C@@H]1CO	44	i	i	i	i	i	+	+
Cc1ncc(CO)n1Cc1ccc(Cl)cc1	i	i	i	i	i	i	nt	nt
COc1ccc(O)c(C(=O)CC(=O)c2ccccc2C)c1	i	i	i	i	i	i	nt	nt
CCCNC(=O)c1cn(CC)c2cc(N3CCN(C(=O)c4ccco4)CC3)c(F)cc2c1=O	80	i	i	i	i	i	142	113
CCOc1ccc(N2C(=O)C3C(c4ccccc4)=NN(c4ccccc4)C3C2=O)cc1 (configuration not stated)	i	i	i	i	i	i	nt	nt
CCCc1nc2ccc(C)cn2c1Cc1cccc(F)c1	28	i	i	i	i	nt	43	31
COC(=O)C1=C(O)/C(=C\c2ccc(OCC(=O)Nc3ccccc3)cc2)N=C1C	i	i	i	i	i	i	nt	nt
O=C(O)c1ccccc1N/C=C\[N+](=O)[O-]	32	i	i	i	i	i	71	56
CCN1CCN(CCCNC(=O)c2cc3c(=O)[nH]c4ccccc4c3s2)CC1	89	i	i	i	i	i	i	i
Cn1c(-c2ccc(Br)o2)nc2ccccc21	i	i	i	i	i	i	nt	nt
O=C(O)CCCNC(=O)CCCn1nnc2ccccc2c1=O	i	i	i	i	i	i	nt	nt
O=C(O)C1CCN(C(=O)CSc2nnc(-c3ccccc3)o2)CC1	28	i	i	i	i	i	71	53
Cc1csc2nc3cc(C(N)=O)ccc3c(=O)n12	72	i	i	i	i	i	+	+
O=C(O)c1ccc2c(c1)C(=O)N(CCc1ccccc1)C2=O	85	i	?	i	i	i	174	132
CCCN(CCC)CCNC(=O)c1cc2c(=O)n(C)c3ccccc3c2n1C	30	i	i	i	i	i	i	i
CCn1c(SCC(=O)Nc2cc(C(C)(C)C)nn2-c2ccccc2)nnc1-c1cccs1	i	i	i	i	i	i	nt	nt
COc1ccc(C(=O)Nc2ccc3ccccc3n2)cc1OC	i	i	i	i	i	i	nt	nt
Cc1ccc(S(=O)(=O)c2c(N)n(Cc3ccco3)c3nc4ccccc4nc23)cc1	81.9	i	i	i	i	30.6	38.6	29.8
C[C@@H]1CCC[C@H](C)N1Cc1nc(Cc2ccccc2Cl)no1	i	i	i	i	i	i	nt	nt
Fc1c(F)c(F)c(SCn2cc(Br)cn2)c(F)c1F	i	i	i	i	i	i	nt	nt
